Shiga inhibitor = blocks Shiga toxin action in Vero cells. Vero cells, Shiga toxin protein synthesis inhibition reporter. inhibition, % at 38.7 µM. 290,000 tested, 9.2% active; in the data active = inhibition mostly above about 28%, no sharp cut-off; inactive = mostly below about 43%
AMA1-RON2 inh = disrupts binding of P. falciparum AMA1 to RON2; AID 720542; Potency, µM (titrated, usually from 58.2 µM), usual class: inhibitors; 360,000 tested, 0.2% active; AlphaScreen AMA1-biotinylated RON2 peptide binding; active = well fitted inhibition curve with a large enough effect; inconclusive = small, poorly fitted or top-dose-only effect; inactive = no such curve, though single readings can be large or run the other way; note: nearly all actives have a fitted effect of over 45% in size
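AMA1 (3D7) with his tag at 25 nM final met compounds first, then biotinylated RON2 peptide at 25 nM; detection used donor plus acceptor beads, 10 µg/mL apiece, read by AlphaScreen after 30 min at room temperature.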
CHX counter = counter-screen hit for Shiga toxin inhibitors, cycloheximide; cell reporter, cycloheximide protein synthesis inhibition counterscreen; max response, %; 300,000 tested, 12% active; in the data active = max response mostly above about 13%, no sharp cut-off; inactive = mostly below about 14%; note: read at 38.3 µM for the half of the compounds with a filed dose
Marburg entry inh = blocks Marburg virus binding to or entry into cells. Marburg virus pseudotyped entry inhibition, cell reporter. Potency, µM (series often up to 37.8 µM), actives largely listed as inhibitors. 300,000 tested, 1.8% active; calls by dose curve; tested in HEK293 cells
Lassa entry inh = Lassa virus entry inhibition | Lassa virus pseudotype entry inhibition, cell reporter | Potency, µM (top dose mostly 37.9 µM), usual class: inhibitors | 300,000 tested, 1.2% active | AID 540256; calls by dose curve; tested in HEK293 cells; note: nearly all actives have a fitted effect of over 50% in size
Hits are given with their value. Shown is part of a subset that was picked to be rich in hits.

For O=C(NCc1ccccc1)C(=O)Nc1nc(C23CC4CC(CC(C4)C2)C3)cs1 the results were Shiga inhibitor inactive, AMA1-RON2 inh inactive, CHX counter inactive, Marburg entry inh inactive and Lassa entry inh inactive.
`CCN=C1SC(C(=O)Nc2ccccc2)CC(=O)N1CC` (stereo not given) gave Shiga inhibitor inactive, AMA1-RON2 inh inactive, CHX counter inactive, Marburg entry inh inactive and Lassa entry inh inactive.
`COc1cccc(NS(=O)(=O)c2ccc3c(c2)n(C)c(=O)n3C)c1` gave Marburg entry inh inconclusive and Lassa entry inh inactive.
`OCC[C@H]1C[C@@H](O)[C@H](O)[C@@]2(CCc3ccccc3O2)O1` gave AMA1-RON2 inh inactive.
For CCc1cccc(NCc2ccccc2-c2nnc(-c3ccccc3Cl)o2)c1 the results were Marburg entry inh inactive and Lassa entry inh inconclusive.
Screening O=C(c1ccc([N+](=O)[O-])cc1)N1c2ncnn2C2(CCCCC2)[C@@H]2CCCC[C@@H]21 returned Marburg entry inh inactive and Lassa entry inh inactive.
Screening N#Cc1c(N)nc2c(c1N)CC(COc1ccccc1)O2 (stereo not given) returned Shiga inhibitor 52.5, AMA1-RON2 inh inactive, CHX counter 37.3, Marburg entry inh inconclusive and Lassa entry inh inactive.
Screening O=C(CCl)NC1(C(F)(F)F)C(=O)Nc2c1c(=O)[nH]c(=O)n2-c1ccccc1 (stereo not given) returned Shiga inhibitor inactive, AMA1-RON2 inh inactive, CHX counter inactive, Marburg entry inh inactive and Lassa entry inh inconclusive.
For COc1cccc2[nH]c(=O)c(-c3ccccc3)cc12 the results were Shiga inhibitor 120.5, AMA1-RON2 inh inactive and CHX counter 61.2.
`CSc1ccccc1C(=O)Nc1cccc(C)c1` gave Shiga inhibitor inactive, AMA1-RON2 inh inactive, CHX counter inactive, Marburg entry inh inconclusive and Lassa entry inh inconclusive.
For Clc1cccc(N=NN2CCOCC2)c1Cl the results were Shiga inhibitor inactive, AMA1-RON2 inh inactive and CHX counter 20.
`COCCn1c(C)cc(C(=O)CN2C(=O)NC3(CCCCCCC3)C2=O)c1C` gave Shiga inhibitor 92.9, AMA1-RON2 inh inactive, CHX counter 52.1, Marburg entry inh inconclusive and Lassa entry inh inactive.
Screening CC1=C(C(=O)N2CCOCC2)CC(CC(=O)NCCCN(C)C)C(=O)N1CCCN1CCCC1=O (stereo not given) returned AMA1-RON2 inh inactive.
For Cc1cc(-c2nc(C)c(C(=O)NN)s2)no1 the results were Shiga inhibitor inactive, AMA1-RON2 inh inactive, CHX counter inactive, Marburg entry inh inactive and Lassa entry inh inconclusive.
Screening Cc1ncc(CO)c(/C=N/Nc2ccc(C(F)(F)F)cn2)c1O returned Shiga inhibitor inactive, AMA1-RON2 inh inactive, CHX counter inactive, Marburg entry inh 3.98µM and Lassa entry inh inconclusive.
Cc1nn(CC(=O)NCCc2ccccc2Cl)c(=O)c2nn(-c3ccccc3)c(C)c12 was read as Lassa entry inh inactive.
For O=C(N/N=C/c1ccc(Cl)cc1)C1CC12CCC2 (stereo not given) the results were Shiga inhibitor 133, AMA1-RON2 inh inactive, CHX counter 53, Marburg entry inh inactive and Lassa entry inh inconclusive.
O=C(Nc1nc(-c2ccccn2)cs1)c1ccccc1-n1cnnn1 was read as Shiga inhibitor inactive, AMA1-RON2 inh inactive and CHX counter 10.
Cc1cccc(N=C2N=C(N)c3ccccc32)c1 was read as Shiga inhibitor inactive, AMA1-RON2 inh inactive, CHX counter inactive, Marburg entry inh inconclusive and Lassa entry inh inconclusive.
For N#C/C(=C\c1cccc(O)c1)C(=O)N1CCCCC1 the results were AMA1-RON2 inh inactive, CHX counter inactive, Marburg entry inh inactive and Lassa entry inh inactive.
`O=c1ccc(/C=C/c2ccccc2)nn1Cc1ccccc1` gave Shiga inhibitor inactive, AMA1-RON2 inh inactive, CHX counter inactive, Marburg entry inh inactive and Lassa entry inh inconclusive.
`COc1ccc(NC(=O)Cn2ccn(-c3ccc(C)c(C)c3)c(=O)c2=O)cc1Cl` gave Lassa entry inh inactive.
Screening CCOC(=O)c1c(-c2ccc(Br)cc2)csc1NC(=O)c1ccccc1F returned Lassa entry inh inactive.
For NC1=NC(=Nc2ccc(Br)cc2)c2ccccc21 the results were Shiga inhibitor 62, AMA1-RON2 inh inactive, CHX counter 26, Marburg entry inh 7.1µM and Lassa entry inh inconclusive.
`CCc1ccc(NC(=O)c2ccccc2NC(=O)C2CCCO2)cc1` (stereo not given) gave Shiga inhibitor inactive, AMA1-RON2 inh inactive, CHX counter 64.8, Marburg entry inh inconclusive and Lassa entry inh inactive.
Cc1cc(C)c(NC(=O)C2C3/C=C\CCCCC32)c(C)c1 (stereo not given) was read as Shiga inhibitor inactive, AMA1-RON2 inh inactive, CHX counter inactive, Marburg entry inh inconclusive and Lassa entry inh inactive.
Screening C#C[C@]1(O)CC[C@H]2[C@H]3CCC4=Cc5oncc5C[C@]4(C)[C@@H]3CC[C@]21C returned Marburg entry inh 21µM.
Screening CCOC(=O)c1[nH]c(C)c(CCC(=O)Nc2cc(Cl)c(OC)cc2OC)c1C returned Lassa entry inh inactive.
O=C(COc1ccc(Cl)cc1Cl)NNC(=S)NC(=O)c1ccco1 was read as Shiga inhibitor inactive, AMA1-RON2 inh inactive, CHX counter inactive, Marburg entry inh inconclusive and Lassa entry inh inactive.
Cc1ccc(C(=O)Nc2cccc(C(=O)N/N=C/c3ccc(F)cc3)c2)cc1 was read as Shiga inhibitor 58, AMA1-RON2 inh inactive, CHX counter 27, Marburg entry inh inactive and Lassa entry inh inactive.
Cc1cc(NC(=O)c2cccc(Oc3ccccc3)c2)n[nH]1 was read as Shiga inhibitor 91, AMA1-RON2 inh inactive and CHX counter 29.
CN(C)C(=S)N=Nc1[nH]c2ccccc2c1O was read as Shiga inhibitor 65.9, AMA1-RON2 inh inactive and CHX counter 39.4.
Screening CC(C)c1ccc(Nc2c(-c3ccc(N(C)C)cc3)nc3cnccn23)cc1 returned Marburg entry inh inactive and Lassa entry inh inconclusive.
For Cc1ccc(-n2ccn(CC(=O)NCCc3ccccc3)c(=O)c2=O)cc1C the results were Shiga inhibitor inactive, AMA1-RON2 inh inactive, CHX counter 33 and Lassa entry inh inactive.
`COc1ccc(Cl)cc1N(CC(=O)Nc1ccc2c(c1)OCCO2)S(C)(=O)=O` gave Shiga inhibitor inactive, AMA1-RON2 inh inactive, CHX counter 15, Marburg entry inh inactive and Lassa entry inh inactive.
COc1ccc(C2c3cc4c(cc3OC(N3CCOCC3)C2C)OCO4)c(OC)c1 (stereo not given) was read as AMA1-RON2 inh inconclusive, Marburg entry inh inconclusive and Lassa entry inh 6.31µM.
`COc1ccccc1NC(=O)C1=C(C)Nc2nc3ccccc3n2C1c1ccccc1Cl` (stereo not given) gave Marburg entry inh inactive and Lassa entry inh inactive.
O=C(NCC1CCCO1)c1ccccc1-c1nc(-c2ccc(F)cc2)no1 (stereo not given) was read as Shiga inhibitor inactive, AMA1-RON2 inh inactive, CHX counter inactive, Marburg entry inh inactive and Lassa entry inh inactive.
For COC(=O)c1cc(C#N)c(N(C)Cc2ccccc2)nc1C the results were Shiga inhibitor inactive, AMA1-RON2 inh inactive, CHX counter 30.2, Marburg entry inh inactive and Lassa entry inh inactive.

Screening data (PubChem)
